In all, about 25,000 sequences were measured (“ln(normalized median fluorescence intensity)”: median about 9.7, highest 2% from about 11 on). The full list was thinned out, with the highest values kept by preference.
These sequences were tested on PfAP2-HC AP2 domain (GST-tagged) (assay: gcPBM binding intensity (ln(normalized median fluorescence intensity)); higher = stronger DNA binding).
Procedure, shortened: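 Plasmodium falciparum DNA-binding domains carrying a GST tag were expressed in E. coli and applied for 1 h, at about 25 μg on average, to an Agilent 4 × 180k array. The array held primer-extended double-stranded 36-bp intergenic genomic probes together with negative controls, and binding took place in 1× PBS with 1% milk, 0.2 mg/ml BSA, 0.5% salmon testes DNA and 0.03% Triton X-100. An Alexa488 anti-GST antibody detected bound protein, and the array was scanned at 488 nm. Binding intensity is taken as the highest Masliner-normalised natural-log median intensity across replicate spots of either probe orientation.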

Sequence | gcPBM binding intensity (ln)
AAAAAAAAAAAGCACACACACATATGAGTATATATA [CACACA_site4683] | 10.3
AAAAAAAATAGACACACACACATACACATAAATATA [CACACA_site7742] | 10.5
TTTTTCATAAATATATGTACATATATTTTATATAAC [XGTACX_site3402] | 9.66
TTTTTATAATGATACATATATTATTTTATTCTTAAT [CACACA_negctrl_site124] | 9.54
AATAATAATGCTTTAACTTTGTTGTTATTTAGAATA [CACACA_negctrl_site1144] | 9.44
TGTAGTCTGGAGAAGAGTACACAGTATCTGGTAGCT [XGTACX_site2036] | 9.72
TCAAGTTTATATTAACTATTTATGAAAAAAAAAAGA [CACACA_negctrl_site902] | 9.38
ATACAACAAAAATAAGCACACACAAATATACATACA [CACACA_site9201] | 10.8
TACACGCATGGACACACACACACACCCATATATATA [CACACA_site4522] | 11
TGGTATATACGACACACACACATATGTATAAATATA [CACACA_site6561] | 10.9
AAAATATATTAAGGCACACACATACATATATATATA [CACACA_site3723] | 10.7
CAAAAAAACAAACACACACACACACCGATATATATA [CACACA_site9218] | 10.5
AAATAAAACAGACACACACACACATACACAAAAAAA [CACACA_site7753] | 10.9
CACACGCACGGACACACACACATATAAAATCTATAT [CACACA_site6428] | 11.1
TTTCAAAAAAATAATGTGCACATTAGAAAATAAATA [GTGCAC_site9416] | 9.78
TATAGCAAAAAATTTACACACATGTTTTTTCTATAC [CACACA_site325] | 9.9
AATACATAATAACATGTACACACATTCTTCTATAAA [CACACA_site9344] | 9.82
ATGTATATGATTAAATGTACGTAAACAAATTTGTAA [XGTACX_site8174] | 9.81
ATGTTACTCAGACACACACACATAAAAAAACAAAAA [CACACA_site3249] | 10.4
AATAGCTAGCTGTGCACACAAACATATTTTCCAAAT [CACACA_site880] | 9.91
TAAGAAATAAATAGTACACACATAGACACCCACCGA [CACACA_site1516] | 10.4
TAAAGTATTACAACCACACACACACCGATATATTAT [CACACA_site9382] | 10.8
AGCATTTTAAAAGAAAAAAAAAAAAAAAAAAAAATA [GTGCAC_negctrl_site723] | 9.17
AGGATATGCGGACACACACACATATATATATATATA [CACACA_site5247] | 11
ATAAATACTAGGCACACACACATATAGATTTATATA [CACACA_site7064] | 10.8
